Reference: PubChem BioAssay AID463173 (ICCB-Longwood Screening Facility, Harvard Medical School, 2010)
Screen size: about 52,000 compounds; about 1,700 (3.3%) were called active. This is one part of a sample in which actives are shown more often than they occur. Rule as the data show it: active = survival mostly below about 52% (no sharp cut-off); inactive = mostly above about 56%.

test system: Wild type; test: S. aureus survival, RN4220 and DeltatarO strains – OD600, teichoic acid synthesis inhibitors, primary screen (AID 463173); conditions: S. aureus RN4220 wild type/DeltatarO growth, OD600, 18 h, active compounds read low, screened at 18.75 µg/mL (by protocol)

Compound	survival
O=C(Cn1ccc2cc(S(=O)(=O)N3CCCCC3)ccc21)NCc1cccc(Cl)c1	128% (inactive)
Cc1cccc(NC(=O)c2cc3c([nH]c2=O)CC(c2ccccc2)CC3=O)c1 (configuration not stated)	-3% (active)
O=C(CCn1nc(-c2ccccc2)c2ccccc2c1=O)Nc1ccccc1	86% (inactive)
O=C(O)c1ccc2c(c1)C(=O)NC2=O	113% (inactive)
Cc1cc(C)cc(-n2ccnc(NCCc3ccccc3)c2=O)c1	75% (inactive)
Cc1ccc(CCNC(=O)c2ccc(CS(=O)(=O)Cc3ccccc3F)o2)cc1	71% (inactive)
O=C(Nc1ccc(Cl)cc1)C1CCN(S(=O)(=O)c2ccc(Br)s2)CC1	60% (inactive)
COc1cc(C)c(Cl)cc1S(=O)(=O)NCCc1c(C)[nH]c2ccccc12	73% (inactive)
CCOc1ccc(N(CC)C(=O)CCc2nc(-c3ccccc3F)no2)cc1	39% (inactive)
Cc1cccc(NC(=O)CSc2nccn2Cc2ccc(F)cc2)c1C	71% (inactive)
COc1ccc(C(C(=O)NC2CCCC2)N(Cc2ccc(C)cc2)C(=O)c2ccn[nH]2)cc1OC (configuration not stated)	103% (inactive)
CSc1ccc(-c2nc3ncccn3c2Nc2ccc(C)c(C)c2)cc1	60% (inactive)
Cc1ccc(Cl)cc1NC(=O)Nc1nnc(N(C)Cc2ccccc2)s1	93% (inactive)
Nc1nc2cc3c(cc2s1)OCCO3	113% (inactive)
CCOC(=O)c1cccc(Nc2ccc3cc(S(=O)(=O)N4CCCCC4)ccc3n2)c1	-3% (active)
COCCN(Cc1cc2ccc(C)c(C)c2nc1Cl)C(=O)N1CCOCC1	104% (inactive)
Cc1ccc2oc(-c3cc(N=C/C=C/c4ccc5c(c4)OCO5)ccc3O)nc2c1	113% (inactive)
NC(=O)CSc1nnc(CNc2ccc(Cl)cc2)n1Cc1ccccc1	125% (inactive)
CCc1ccccc1N(C)C(=O)c1cnc(N2CCOCC2)c2ccccc12	65% (inactive)
Cc1ccccc1Nc1sc(C(=O)c2ccccc2)c(N)c1C(=O)NCc1ccc(Cl)cc1	73% (inactive)
Cc1nc2ccccc2c(=O)n1-c1ccc(NC(=O)c2cccc([N+](=O)[O-])c2)cc1	59% (inactive)
Cc1c(Cl)cccc1NC(=O)Nc1nnc(N(C)C2CCCCC2)s1	111% (inactive)
O=C1C2=C(Nc3ccccc3SC2c2ccc(C(F)(F)F)cc2)c2ccccc21 (configuration not stated)	36% (inactive)

Compound	survival
Cc1cc(N2CCCCC2)nc2ccc(NC(=O)c3cccc(F)c3)cc12	46% (inactive)
O=C(CNS(=O)(=O)c1ccc(Cl)cc1)NC1CCCC1	103% (inactive)
CCN(CCCNC(=O)CN1N=C(c2ccc(OC)cc2)CCC1=O)c1cccc(C)c1	124% (inactive)
Cc1cccc(CSc2nnc3[nH]c(=O)cc(-c4ccccc4)n23)c1	80% (inactive)
CCNc1nc(NC(N)=S)nc(NC(C)(C)C)n1	112% (inactive)
COc1cccc(N2CCN(c3ncnc4c3nc3n4CCCCC3)CC2)c1	-3% (active)
COc1ccc2c(c1)c(CC(=O)Nc1cccc(F)c1C)c(C)n2C(=O)c1ccc(Cl)cc1	152% (inactive)
Cc1cc(C)cc(NC(=O)c2cc(C)nc3c2c(C)nn3-c2ccccc2)c1	-6% (active)
O=C(CSc1ncc(-c2ccccc2)[nH]1)Nc1cccc(Br)c1	13% (inactive)
CCOc1cc(CNC(=O)C2COc3ccccc3C2)cc(OCC)c1OCC (configuration not stated)	73% (inactive)
Cc1ccc2c(CNCCc3ccccc3)c(C(=O)O)n(Cc3ccccc3C)c2c1	1% (active)
COc1ccc(NCc2nc3ccccc3n2CCOc2ccc(C)cc2)cc1	-18% (active)
Cc1c(Cl)ccc2sc(N3CCN(C(=O)CS(=O)(=O)c4ccccc4)CC3)nc12	124% (inactive)
COc1ccc(Nc2nc(N)nc(CSc3nc4ccccc4s3)n2)cc1	35% (inactive)
COc1ccccc1N1CCN(c2ncnc3c2cnn3-c2cccc(Cl)c2)CC1	-4% (active)
COc1ccc(NC(=O)C(C)Sc2cc(-c3ccccc3)nc(C)n2)cc1Cl (configuration not stated)	81% (inactive)
CC(C)CN(CC(C)C)CC(O)Cn1cc(/C=C/C(=O)c2ccccc2)c2ccccc21 (configuration not stated)	40% (inactive)
Nc1ccc2nc(CCc3ccccc3)[nH]c2c1	106% (inactive)
CC1CCN(S(=O)(=O)c2ccc3nc(NCc4ccccc4)ccc3c2)CC1	131% (inactive)
COc1ccc(OC)c(CNc2nc3ccc(C)cc3n3nnnc23)c1	85% (inactive)
Cc1c(Cl)ccc2sc(N3CCN(C(=O)CCS(=O)(=O)c4ccc(F)cc4)CC3)nc12	-3% (active)
CCN(CC)CCCNC(=O)CCCn1ncn2c(cc3occc32)c1=O	85% (inactive)
CCN1CCN(C(=O)Cn2ncc3c4ccccc4n(Cc4ccccc4F)c3c2=O)CC1	82% (inactive)

Compound	survival
COc1ccc(C2C(=O)N(C3CCCCC3)CC(=O)N2C2CCCCC2)cc1 (configuration not stated)	76% (inactive)
COc1ccc(C)c2sc(N3CCN(C(=O)c4ccco4)CC3)nc12	-1% (active)
CCc1ccc(NC(=O)CN(c2ccc(C)cc2)S(=O)(=O)c2c(C)nn(C)c2C)cc1	76% (inactive)
CN(C)CCNC(=O)Cc1ccc(NC(=O)N2CCCCc3ccccc32)cc1	75% (inactive)
COc1cc(NS(=O)(=O)c2c(C)nc3sc(C)c(C)n3c2=O)cc(OC)c1	90% (inactive)
O=c1c2cc3c(cc2nc2sc(Nc4ccc(F)c(Cl)c4)nn12)OCO3	138% (inactive)
CCS(=O)(=O)Nc1ccc(-c2cn3c(C)csc3n2)cc1	78% (inactive)
CC(=O)Nc1ccc(S(=O)(=O)N2CCC(c3ccncc3)CC2)cc1	-6% (active)
COc1ccc(NC(=O)CN2CCCN(Cc3ccc(Cl)cc3)S2(=O)=O)cc1Cl	67% (inactive)
COc1ccc2c(c1)CCc1c(C(=O)Nc3c(C)nn(Cc4ccc(Cl)cc4)c3C)noc1-2	64% (inactive)
CCCOc1ccc(CC2C(=O)Nc3ccc(Br)cc32)cc1 (configuration not stated)	-7% (active)
Cc1cncn1CCc1nc2c3ccccc3nc(SCC(=O)Nc3cccc(Cl)c3)n2n1	80% (inactive)
Cc1cc(C)n(-c2nc3ccccc3nc2Nc2cccc(C(F)(F)F)c2)n1	86% (inactive)
O=S(=O)(c1ccccc1)c1nc(-c2ccccc2Cl)oc1N1CCCCCC1	14% (active)
O=C(CSc1ncc2c(n1)-c1ccc(Cl)cc1N(Cc1ccccc1)S2(=O)=O)Nc1ccc(F)c(F)c1	129% (inactive)
CC(=O)c1cccc(NC(=O)c2ccc3c(c2)CCN3S(=O)(=O)c2ccccc2)c1	71% (inactive)
Cc1oc2ncnc(N3CCOCC3)c2c1C(=O)NCc1ccc(Cl)cc1	73% (inactive)
Cc1ccc(CNc2nc3ccccc3c3nc(-c4cccc(C)c4)nn23)cc1	26% (inactive)
CCOC(=O)c1[nH]c(C)c(CCC(=O)Nc2c(C)cc(C)cc2C)c1C	127% (inactive)
Cc1ccc(C(=O)Nc2nc(-c3nnn(-c4cccc(C(F)(F)F)c4)c3C)ns2)cc1	75% (inactive)
CCN(CC)C(=O)Cn1c(=O)n(-c2ccc(Cl)cc2)c(=O)c2c3c(sc21)CCC3	73% (inactive)
O=C(NC1CCCCCC1)c1cc2c(Cl)nc3ccccc3c2s1	123% (inactive)
COC(=O)c1ccc(Nc2nc(-c3ccc(C)cc3)nc3ccccc23)cc1	7% (active)

Compound	survival
CCOc1ccc(NC(=O)CSc2ncc3c(n2)-c2cc(Cl)ccc2N(C)S3(=O)=O)cc1	-3% (active)
Cn1cnc2c(=O)oc3ccc(S(=O)(=O)N4CCN(c5cccc(C(F)(F)F)c5)CC4)cc3c21	120% (inactive)
Cc1nn(-c2ccccc2)c2sc(C(=O)Nc3cccc(O)c3)cc12	43% (inactive)
O=C(Nc1c(C(=O)N2CCN(c3ccccc3)CC2)oc2ccccc12)c1ccc(Br)o1	81% (inactive)
COC(=O)c1ccc(Nc2nc(-c3ccccc3Cl)nc3ccccc23)cc1	36% (inactive)
CC(C)n1nnnc1SCC(=O)OC1CCCCC1	127% (inactive)
CC(C)(C)OC(=O)N1CCC(c2c(C(=O)N3CCN(c4ncccn4)CC3)cnn2-c2ccccc2)CC1	87% (inactive)
COc1ccc(OCCCn2c(=O)oc3ccc(C)cc32)cc1	2% (active)
COc1ccc(CNc2nc(-c3ccc(Cl)cc3)nn2S(=O)(=O)c2ccc(C)cc2)cc1	64% (inactive)
COc1cccc(OCc2nc3ccccc3n2C)c1	84% (inactive)
O=C(NCCNCc1ccccc1)c1ccco1	115% (inactive)
CCCOc1ccccc1Cn1c(=O)sc2ccccc21	-5% (active)
O=C(CSc1nc2c([nH]c3ccccc32)c(=O)n1-c1ccc(F)cc1)NCc1ccc(F)cc1	73% (inactive)
CC1CCN(c2nc3ccccc3nc2C(F)(F)F)CC1	78% (inactive)
CCCCn1c(SCC(=O)NCc2ccc(C)cc2)nc2c(sc3ccccc32)c1=O	69% (inactive)
CCc1nnc(NC(=O)CSc2nccn2-c2ccc(OC)cc2)s1	135% (inactive)
CC(C)(C)C(=O)N1CCCC(c2nc3c(nnn3Cc3ccc(C(C)(C)C)cc3)c(=O)[nH]2)C1 (configuration not stated)	50% (active)
Cc1ccc(NC(=O)CN2C(=O)CSc3ccc(S(=O)(=O)N4CCCC4)cc32)c(C)c1	98% (inactive)
Cc1sc(-n2cccc2)c(C(C)NC(=O)Nc2ccccc2Cl)c1C (configuration not stated)	77% (inactive)
Cc1oc(-c2cccc(Cl)c2)nc1CN1CCC(C(=O)NCCc2ccc(Cl)cc2)CC1	88% (inactive)
CCc1ccc(-c2cc(C)no2)cc1S(=O)(=O)Nc1cc(OC)c(OC)c(OC)c1	83% (inactive)
O=C(Nc1ccccc1F)C(Cc1ccccc1)N1Cc2ccccc2C1=O (configuration not stated)	75% (inactive)
COc1ccc(-c2nn3c(=O)cc(CN4CCN(C(=O)/C=C/c5ccccc5)CC4)nc3s2)cc1	72% (inactive)
